High-throughput results as filed in PubChem.
aSyn UTR inh = 5' untranslated region of α-synuclein, MLPCN primary screen; alpha-synuclein 5'UTR reporter, inhibitor activity; inhibition, % (tested at 7.5 µM); AID 1813; actives 0.82% (n = 300,000); in the data active = inhibition above about 60%;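 note: H4 neuroglioblastoma cells stably carrying SNCA 5'UTR luciferase fusion; 0% = DMSO wells and 100% = positive control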
A1 inh = inhibitors of the anti-apoptotic protein A1, read as caspase activation. MEF A1-2A-BIM cells, Caspase-Glo 3/7 luminescence, 3 h; percent of clofoctol response, vehicle zero. caspase activation, % (no concentration beside the values). actives 0.066% (n = 330,000);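 active = over half of replicate activation scores above 10%, or exactly half above 10 with the replicate mean above 10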
CSC inhib = blocks cancer stem cells; cancer stem cell-like cells viability, luminescence; inhibition, % at 7.5 µM; actives 1.1% (n = 300,000); in the data active = inhibition above about 75%; tested in HMLE shEcad cells
Beta apoptosis = blocks beta cell apoptosis; INS-1E cytokine-induced death, ATP luminescence, 48 h; percent of positive-control rescue, neutral wells zero; actives 0.8% (n = 300,000); protection from apoptosis, % (concentration not given with the values);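 active = Every replicate reaches about 75%, or at least half do and their mean reaches it too, limit read from the data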;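 note: 0% = cytokine-treated negative control wells and 100% = positive control rescue; higher means more ATP so stronger rescue from cytokine killing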
Mdm2 MdmX PPI = human Mdm2/MdmX binding inhibition; inhibition, % at 8 µM; AID 485346; SaOS-2 split-luciferase Mdm2/MdmX complementation, luminescence; O15151+Q00987; actives 3% (n = 330,000);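 active = inhibition of at least 50% at 8 µM in the primary screen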
Target sequence (O15151 whole entry, looked up): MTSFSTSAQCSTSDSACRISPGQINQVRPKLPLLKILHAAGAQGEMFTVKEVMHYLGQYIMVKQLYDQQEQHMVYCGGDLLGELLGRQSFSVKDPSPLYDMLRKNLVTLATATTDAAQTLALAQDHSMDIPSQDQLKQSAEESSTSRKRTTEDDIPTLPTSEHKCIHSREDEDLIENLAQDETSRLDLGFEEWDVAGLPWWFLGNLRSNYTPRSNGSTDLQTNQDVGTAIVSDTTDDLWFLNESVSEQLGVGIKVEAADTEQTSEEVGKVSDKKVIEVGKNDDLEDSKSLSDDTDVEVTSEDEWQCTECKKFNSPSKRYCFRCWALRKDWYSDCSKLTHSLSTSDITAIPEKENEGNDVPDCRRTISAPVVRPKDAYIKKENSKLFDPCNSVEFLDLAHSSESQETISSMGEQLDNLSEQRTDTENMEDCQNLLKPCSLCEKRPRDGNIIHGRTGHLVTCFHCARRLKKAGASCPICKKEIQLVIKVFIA
Target sequence (Q00987 whole entry, looked up): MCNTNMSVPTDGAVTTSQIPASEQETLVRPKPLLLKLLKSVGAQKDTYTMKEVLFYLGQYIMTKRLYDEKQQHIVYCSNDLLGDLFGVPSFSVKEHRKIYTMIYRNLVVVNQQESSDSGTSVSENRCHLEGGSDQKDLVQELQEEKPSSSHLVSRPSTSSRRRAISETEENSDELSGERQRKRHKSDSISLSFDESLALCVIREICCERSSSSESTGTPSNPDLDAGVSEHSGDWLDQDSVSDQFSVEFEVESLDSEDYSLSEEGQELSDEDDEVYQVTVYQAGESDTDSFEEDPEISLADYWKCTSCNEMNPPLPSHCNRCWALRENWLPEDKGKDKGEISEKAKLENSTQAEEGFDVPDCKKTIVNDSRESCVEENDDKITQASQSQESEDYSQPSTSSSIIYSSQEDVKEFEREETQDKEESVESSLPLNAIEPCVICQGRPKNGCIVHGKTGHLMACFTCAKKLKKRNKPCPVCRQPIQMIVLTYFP
Mdm2-MdmX conf = human Mdm2/MdmX binding inhibition, confirmed; AID 489028; inhibition, % at 8 µM; shares compounds with Mdm2 MdmX PPI; actives 55% (n = 10,000); luminescent assay; in the data active = inhibition above about 40%
FLuc counter = full-length luciferase inhibition in Mdm2/MdmX counter-screen | shares compounds with Mdm2 MdmX PPI | SaOS-2 full-length luciferase counterscreen, luminescence | inhibition, % at 8 µM | actives 77% (n = 6,200) | AID 504607;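 active = mean inhibition at 8 µM reaching about 37%, which flags the compound as non-specific, limit read from the data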;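 note: p53-null SaOS-2 cells with luciferase driven by a doxycycline-inducible promoter; compound on cells about two nights before reading with doxycycline added after day one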
* hit, by the source's call; ? = inconclusive; . = no result given. Most compounds without a hit are left out; they make up all but 4.1% or so of the library.

SMILES	aSyn UTR inh	A1 inh	CSC inhib	Beta apoptosis	Mdm2 MdmX PPI	Mdm2-MdmX conf	FLuc counter
CCN(CC(=O)Nc1ccc(NC(C)=O)cc1)C(=O)c1ccccc1SCC(=O)N1CCCC1	.	-1	-13	0	-3	.	.
CCN(C(=O)Cn1cnc2c1c(=O)n(C)c(=O)n2C)C1CCCCC1	.	0	-13	1	18	.	.
COCCn1c(N)c(N(Cc2ccccc2)C(=O)CSCC(=O)Nc2ccc(OC)cc2)c(=O)[nH]c1=O	2	0	10	-4	-8	.	.
Cc1ccc2c(c1)c(/C=C/c1cc[n+](C)cc1)c(C)n2C	44	2	7	90*	83*	59*	49*
COc1ccc(NC(=O)Cc2ccc(Cl)c(Cl)c2)cn1	-22	0	2	3	6	.	.
On1onc2c3cc(-c4ccccc4)nc3ccc21	.	0	0	101*	69*	58*	65*
Cc1cc(Br)ccc1NC(=O)CNC(=O)CSc1ncccn1	.	0	8	-2	-5	.	.
CC(=O)NS(=O)(=O)c1ccc(NC(=O)c2ccc(S(=O)(=O)N3CCCC3)cc2)cc1	.	0	.	-2	-21	.	.
Cc1ccc(C(=O)N/C(=C\c2cn(C)c3ccccc23)C(=O)NCCCN2CCOCC2)cc1	9	0	-15	-14	10	.	.
C[C@@H]1CN([C@H](C)CO)C(=O)c2cc(NC(=O)Nc3ccc(C(F)(F)F)cc3)ccc2O[C@H]1CN(C)S(=O)(=O)c1cccs1	.	0	.	?	81*	51*	44*
Cc1cc(/C=N/n2c(COc3ccccc3C)nc3ccccc3c2=O)c(O)c([N+](=O)[O-])c1	5	-1	62	79*	56*	64*	46*
CN(C)CCCNc1cc(C(C)(C)C)nc2c(-c3ccc(Cl)cc3)cnn12	108*	1	107*	21	98*	72*	51*
CCc1ccc(C(=O)COC(=O)c2ccccc2OC)cc1	-45	1	-13	.	-25	.	.
O=[N+]([O-])c1ccc(O)c(/C=N/Nc2ncnc3c2cnn3-c2ccccc2)c1	66*	-7	104*	16	91*	91*	21
Cc1[nH]n(C2=NCCS2)c(=O)c1N=Nc1cccc(C(F)(F)F)c1	67*	-4	50	94*	56*	56*	36*
COc1ccc(/C=N/NC(N)=S)cc1OC(=O)c1cccc2ccccc12	-52	0	13	17	61*	29	.
CCN(CC)S(=O)(=O)c1ccc(N/N=C(\C)c2ccncc2)nc1	15	1	40	-6	5	.	.
Cc1cc(C)c(C(=O)NCCCN2CCOCC2)c(C)c1	-3	1	0	.	19	.	.
COCc1cc(=O)[nH]c(Nc2nc(C)c3ccccc3n2)n1	-36	0	9	-2	25	.	.
CCCCOc1ccc(C(=O)N/N=C/c2ccc(OCCN3CCCCC3)c(OC)c2)cc1	-40	0	19	16	81*	22	.
O=C(Cn1ncc2c([nH]c3ccccc32)c1=O)N1CCN(c2ccccn2)CC1	26	-1	0	-5	5	.	.
CCc1nn(CC(=O)NCCC2=CCCCC2)c(=O)c2cc3cc(F)ccc3n12	-3	-2	10	0	50*	12	.
Cc1cc(N2CCN(C)CC2)nc2ccc(NC(=O)CCC(=O)NCCc3ccc(Cl)cc3)cc12	-23	.	.	.	19	.	.
COC(=O)[C@@]12CCCCN1[C@H](c1ccc(-c3cccc(Cl)c3)cc1)[C@@H]1C(=O)N(C)C(=O)[C@@H]12	.	1	.	9	78*	31	.
O=C(N/N=C1/CCCc2ccccc21)C(c1ccccc1)c1ccccc1	-4	1	-3	10	58*	3	.
SMILES	aSyn UTR inh	A1 inh	CSC inhib	Beta apoptosis	Mdm2 MdmX PPI	Mdm2-MdmX conf	FLuc counter
O=C(CCS(=O)(=O)c1ccccc1)Nc1ccc(Cl)cn1	-38	1	.	-2	5	.	.
CCOc1ccc(/C=C/[N+](=O)[O-])c2ccccc12	36	1	61	6	47	.	.
CCN1C(=O)[C@H]2[C@@H](c3ccc(-c4ccc(OC)cc4)cc3)N3CCC[C@@]3(C(=O)OC)[C@H]2C1=O	-21	-2	-8	-8	22	.	.
c1ccc(Oc2c3ccccc3nc3ccccc23)cc1	-28	1	30	5	73*	5	.
FC(F)(F)c1cc(C(F)(F)F)c2ccc(N/N=C/c3ccccc3)nc2n1	11	1	-6	.	10	.	.
COc1cc(OC)cc(C(=O)Nc2nc(-c3ccccc3)c(-c3ccccc3)o2)c1	44	0	24	25	56*	36	.
O=C(N/N=C\c1c(O)ccc2ccccc12)c1ccc(S(=O)(=O)N2CCCCC2)cc1	114*	0	100*	97*	83*	86*	55*
Cc1ccc2c(c1)c(N=O)c(O)n2Cc1ccc(Cl)cc1	4	0	104*	43	60*	36	.
CCN(CC)c1ccc(/C=C2\NC(=O)NC2=O)cc1	5	-1	46	4	63*	48*	58*
COc1ccc(Cc2nnc(N/N=C/c3ccc(O)cc3)[nH]c2=O)cc1OC	82*	1	102*	99*	66*	70*	25
O=C(CCl)N1N=C(c2cccs2)CC1c1ccco1 (stereo not given)	-10	2	56	-38	100*	99*	53*
CCCC(=O)NC(c1ccc(C)cc1)c1ccc2cccnc2c1O (stereo not given)	58	1	110*	112*	81*	87*	53*
COCCn1c(SCC(=O)NC(=O)NC2CCCC2)nc2ccccc2c1=O	.	0	.	-9	14	.	.
Cc1nc2ccccc2c2oc(C(=O)N3CCN(C(=O)c4ccco4)CC3)cc12	21	1	-18	3	29	.	.
Cc1cc(C)c(C(=O)/C=C/c2cccc3ccccc23)c(=O)[nH]1	-5	1	45	-4	88*	94*	58*
CCN(C[C@H]1N[C@@](Cc2ccccc2)(C(=O)OC)[C@H]2C(=O)N(C)C(=O)[C@@H]12)C(=O)C1CCCCC1	.	.	.	.	-16	.	.
O=C(NCc1ccc(F)cc1)c1ccccc1OCc1ccccc1	32	-1	-5	5	-19	.	.
Cc1cc(=O)oc2cc(NC(=O)C(C)N3C(=O)C4CCCCC4C3=O)ccc12 (stereo not given)	.	0	.	0	-10	.	.
c1ccc(-c2cc(-c3nnc4n3N=C(c3ccc5ccccc5c3)CS4)[nH]n2)cc1	30	-1	92*	11	57*	78*	76*
